Assay [1] deals with Transcription factor E2F1 (Homo sapiens) (UniProt Q01094). Briefly: ATG_E2F_CIS: Attagene CIS-FACTORIAL HepG2 Assay for human E2F Transcription Factor 1 (AID 2282935). The settings on record: HepG2 Attagene cis-reporter, E2F reporter RNA transcripts; actives raise or lower the signal. An outline of the steps: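 Total RNA from 24 h-treated, reporter-transfected HepG2 cells undergoes DNase I treatment, oligo(dT) reverse transcription, PCR and 6-FAM primer extension before capillary electrophoresis.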

Assay [2] is described as follows: ATG_E_Box_CIS: Attagene CIS-FACTORIAL HepG2 Assay for human Enhancer Box (E-box) (AID 2282936). The settings on record: HepG2 E-box cis-reporter transcription, actives raise or lower the signal. An outline of the steps: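 DMSO served as negative control and baseline for bidirectional fitting. Human hepatoma HepG2 cells, transiently transfected with cis-reporter constructs, were dosed 24 h; reporter mRNA read by RT-PCR and capillary electrophoresis.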

Assay [3] in a line: ATG_M_61_CIS: Attagene CIS-FACTORIAL HepG2 Assay for M61 Transcription Factor (Internal Marker) (AID 2282937). The settings on record: HepG2 Attagene CIS-FACTORIAL M61 internal marker reporter; actives raise or lower the signal. The method in brief: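 HepG2 cells transiently transfected with cis-element-driven multiple reporter transcription units, dosed for 24 h. Reporter mRNA measured by RT-PCR, 6-FAM primer-extension labelling, HpaI digestion and capillary electrophoresis; bidirectional fit versus DMSO baseline.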

The nature of assay [4]: ATG_EGR_CIS: Attagene CIS-FACTORIAL HepG2 Assay for human Early Growth Response 1 (EGR1) (AID 2282938). The settings on record: HepG2 Attagene CIS-FACTORIAL EGR reporter mRNA; actives raise or lower the signal. An outline of the steps: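 HepG2 cells transiently transfected with cis-promoter-driven multiplexed reporter transcription units; reporter mRNA measured 24 h after compound dosing by RT-PCR, 6-FAM primer extension, HpaI digestion and capillary electrophoresis. Bidirectional fit versus DMSO baseline.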

The nature of assay [5]: ATG_M_19_CIS: Attagene CIS-FACTORIAL HepG2 Assay for M19 Transcription Factor (Internal Marker) (AID 2282939). The following applies: HepG2 Attagene CIS-FACTORIAL M19 internal marker reporter; actives raise or lower the signal. An outline of the steps:
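Following a 24 h exposure, RNA from transfected HepG2 cells was reverse-transcribed, PCR-amplified with reporter-specific primers, end-labelled with 6-FAM and HpaI-digested before capillary separation. Values represent gain or loss versus DMSO.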

Assay [6] in a line: ATG_ERE_CIS: Attagene CIS-FACTORIAL HepG2 Assay for Estrogen Response Element (ERE) (AID 2282940). The settings on record: HepG2 ERE cis-reporter, Attagene RNA transcript; actives raise or lower the signal. The method in brief: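 HepG2, transient cis-reporter units, 24 h exposure. RNA isolated, oligo(dT) RT, reporter-specific PCR, FAM extension, HpaI cut, CE detection. Gain/loss-of-signal vs DMSO.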

The nature of assay [7]: ATG_Ets_CIS: Attagene CIS-FACTORIAL HepG2 Assay for human Erythroblast Transformation Specific (ETS) (AID 2282941). The settings on record: HepG2 ETS cis-reporter transcription, actives raise or lower the signal. The method in brief: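 Human HepG2 hepatoma cells were transiently transfected with promoter-driven reporter constructs and treated for 24 hours. Reporter transcripts were quantified by RT-PCR with fluorescent primer extension; bidirectional curve fitting used DMSO as reference.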

Assay [8] addresses Hepatocyte nuclear factor 3-beta (Homo sapiens) (UniProt Q9Y261). Briefly: ATG_FoxA2_CIS: Attagene CIS-FACTORIAL HepG2 Assay for human Forkhead box A2 (FOXA2) (AID 2282942). The settings on record: HepG2 cis-reporter transcription factor activity, 24 h; actives raise or lower the signal. The method in brief: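 HepG2 cells transiently transfected with multiple cis-regulated reporter transcription units, dosed for 24 h. Reporter mRNA measured by RT-PCR, 6-FAM labelling, HpaI digestion and capillary electrophoresis; bidirectional fitting against DMSO baseline.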

Assay [9] in a line: ATG_FoxO_CIS: Attagene CIS-FACTORIAL HepG2 Assay for human Forkhead box O (FoxO) (AID 2282943). The settings on record: HepG2 Attagene cis-reporter, FoxO element, mRNA; actives raise or lower the signal. The method in brief: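 Human hepatoma HepG2 cells carry transiently introduced reporter transcription units controlled by cis promoter elements. Chemical treatment lasted 24 h, and mRNA signal was compared with DMSO.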

The nature of assay [10]: ATG_GATA_CIS: Attagene CIS-FACTORIAL HepG2 Assay for human GATA Binding Protein (AID 2282944). The settings on record: HepG2 GATA cis-element reporter, Attagene multiplex mRNA; actives raise or lower the signal. The method in brief:
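DMSO serves as negative control and baseline for bidirectional fitting of reporter mRNA changes. HepG2 cells bearing transiently transfected cis-promoter reporters were exposed 24 h; transcripts detected via RT-PCR and capillary electrophoresis.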

The source made the active and inactive calls. The calls were made as follows: active = hit-call score of the fitted dose curve at least 0.9, where 1 is the maximum; inactive = score below 0.9.

Hepatocyte nuclear factor 3-beta (Homo sapiens), sequence (Q9Y261 whole entry, looked up): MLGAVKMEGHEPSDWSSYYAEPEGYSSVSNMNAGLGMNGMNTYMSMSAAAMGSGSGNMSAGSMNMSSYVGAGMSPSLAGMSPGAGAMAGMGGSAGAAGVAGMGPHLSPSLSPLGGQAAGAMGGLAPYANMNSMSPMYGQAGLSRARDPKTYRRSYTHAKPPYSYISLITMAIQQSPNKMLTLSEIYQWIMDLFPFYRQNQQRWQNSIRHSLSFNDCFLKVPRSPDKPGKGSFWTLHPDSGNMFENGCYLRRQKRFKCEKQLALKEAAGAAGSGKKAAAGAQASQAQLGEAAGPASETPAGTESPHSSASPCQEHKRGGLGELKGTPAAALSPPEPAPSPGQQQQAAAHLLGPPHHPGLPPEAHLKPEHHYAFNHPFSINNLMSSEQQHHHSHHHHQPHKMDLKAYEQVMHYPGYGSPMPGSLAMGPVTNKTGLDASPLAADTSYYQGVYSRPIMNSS
Transcription factor E2F1 (Homo sapiens), sequence (Q01094 whole entry, looked up): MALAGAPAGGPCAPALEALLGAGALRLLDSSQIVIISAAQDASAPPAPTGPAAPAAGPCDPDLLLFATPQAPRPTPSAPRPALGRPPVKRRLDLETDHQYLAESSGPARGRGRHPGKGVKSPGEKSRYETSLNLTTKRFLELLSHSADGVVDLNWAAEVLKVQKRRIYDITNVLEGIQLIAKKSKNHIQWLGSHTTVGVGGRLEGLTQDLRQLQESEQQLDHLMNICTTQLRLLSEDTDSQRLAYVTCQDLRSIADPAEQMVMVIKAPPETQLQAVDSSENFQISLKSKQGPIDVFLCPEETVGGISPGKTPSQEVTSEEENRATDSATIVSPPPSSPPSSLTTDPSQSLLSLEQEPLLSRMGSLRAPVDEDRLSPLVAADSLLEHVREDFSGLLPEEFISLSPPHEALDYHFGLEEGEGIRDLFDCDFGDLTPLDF

Consider `CC(=O)CCc1ccc(O)cc1`, for which the result in assay [1], in assay [2], in [3], in assay [4], in [5] and in [6] was inactive. The molecule was classed as inactive in assay [7], in assay [8], in assay [9] and in assay [10].

Regarding `CC(C)Cc1ccccc1`, the result in assay [1], in [2], in assay [3], in assay [4], in assay [5] and in assay [6] was inactive. Moreover, the call in assay [7], in assay [8], in assay [9] and in assay [10] was inactive.

As for `CC(C)N1C(=O)c2ccccc2C1=O`, the call in assay [1], in assay [2], in assay [3], in assay [4], in assay [5] and in assay [7] was inactive. Also, the molecule was called inactive in assay [8], in assay [9] and in assay [10]. In assay [6], the AC50 (in general, the concentration giving half of the maximal activity seen) is 74.7 µM (active).

As to `CCCO`, the result in [1], in assay [2], in assay [3], in [4], in assay [5] and in assay [6] was inactive. Moreover, the outcome in [7], in assay [8], in [9] and in assay [10] was inactive.

In the case of `CCCC(O)C(CC)CO` (stereo not given), the call in assay [1], in [2], in assay [3], in assay [4], in assay [5] and in assay [6] was inactive. In addition, the outcome in assay [7], in [8], in [9] and in [10] was inactive.

Turning to `NC(N)=NC(N)=NCCc1ccccc1`, the molecule was classed as inactive in assay [1], in assay [2], in [3], in [4], in [5] and in assay [6]. Further, the call in [7], in assay [8], in [9] and in assay [10] was inactive.

With `C=C/C(C)=C/C/C=C(\C)CCC=C(C)C`, the molecule was classed as inactive in [1], in assay [2], in [3], in [4], in [5] and in [7]. For the same molecule, the molecule was called inactive in assay [8], in assay [9] and in assay [10]. In addition, in assay [6], the AC50 was 56.8 µM (active).

For the molecule `CCC(CC)CO`, the molecule was called inactive in assay [1], in assay [2], in assay [3], in [4], in [5] and in assay [6]. In addition, the result in assay [7], in assay [8], in [9] and in assay [10] was inactive.

With `COC(=O)c1ccc(C(=O)OC)cc1`, the call in assay [1], in [2], in assay [3], in assay [4], in [5] and in [6] was inactive. In addition, the result in [7], in assay [8], in assay [9] and in [10] was inactive.

As for `CCCCCCCCCOS(=O)(=O)O`, the call in assay [1], in [2], in [3], in assay [4], in [5] and in [7] was inactive. For the same molecule, the molecule was classed as inactive in assay [8], in assay [9] and in assay [10]. Further, the AC50 in assay [6] was 5.14 µM (active).

As for `O=C1OC2(c3ccc(O)cc3Oc3cc(O)ccc32)c2ccccc21`, the outcome in assay [1], in [2], in assay [3], in assay [4], in [5] and in [6] was inactive. Besides, the molecule was classed as inactive in [7], in assay [8], in [9] and in [10].

For the molecule `CCOc1ccc(NC(C)=O)cc1`, the molecule was classed as inactive in assay [1], in [2], in [3], in [4], in assay [5] and in [6]. In addition, the outcome in [7], in [8], in assay [9] and in [10] was inactive.

On to `COc1ccc(N)c(C)c1`, for which the result in assay [1], in [2], in assay [3], in [4], in assay [5] and in [7] was inactive. In addition, the outcome in assay [8], in [9] and in assay [10] was inactive. Further, the AC50 in [6] is 25.5 µM (active).

As for `CCCCCC(=O)O[C@]1(C(C)=O)CC[C@H]2[C@@H]3CCC4=CC(=O)CC[C@]4(C)[C@H]3CC[C@@]21C`, the molecule was called inactive in assay [1], in assay [2], in assay [3], in [4], in [5] and in [6]. In addition, the result in assay [7], in [8], in assay [9] and in assay [10] was inactive.

`C=C(C)CCCC(C)CCO` (stereo not given): the result in [1], in assay [2], in assay [3], in assay [4], in assay [5] and in [6] was inactive. Moreover, the result in assay [7], in [8], in assay [9] and in assay [10] was inactive.

On to `CCCCCCCCCCCCS`, for which the result in assay [1], in [2], in assay [3], in [4], in assay [5] and in [6] was inactive. The molecule was called inactive in assay [7], in assay [8], in [9] and in [10].

In the case of `CCCC1CCOC(C)S1` (stereo not given), the molecule was called inactive in assay [1], in assay [2], in assay [3], in [4], in assay [5] and in assay [6]. The molecule was called inactive in [7], in [8], in [9] and in [10].

Consider `c1ccc2c(c1)-c1ccc3ccc4cccc5cc-2c1c3c45`, for which the molecule was classed as inactive in assay [1], in [2], in assay [3], in assay [4], in [5] and in [7]. The molecule was called inactive in assay [9] and in assay [10]. Also, the concentration at half-maximal activity (AC50) is 0.374 µM (active) in assay [6] and 0.381 µM (active) in assay [8].

Turning to `COc1cc(OC)c2ccc(=O)oc2c1`, the result in assay [1], in [2], in assay [3], in assay [4], in assay [5] and in [6] was inactive. Also, the molecule was classed as inactive in assay [7], in assay [8], in assay [9] and in assay [10].

Take `CCCCCCCCCCCCOC(C)=O`: the molecule was classed as inactive in assay [1], in assay [2], in [3], in assay [4], in assay [5] and in [6]. The outcome in assay [7], in assay [8], in assay [9] and in [10] was inactive.

In the case of `CC/C=C\CCOC(C)OCC` (stereo not given), the call in [1], in [2], in assay [3], in assay [4], in assay [5] and in assay [6] was inactive. Besides, the molecule was called inactive in assay [7], in assay [8], in assay [9] and in [10].

With `N#CCCCC(C#N)CCC#N` (stereo not given), the call in assay [1], in assay [2], in assay [3], in assay [4], in [5] and in [6] was inactive. The molecule was called inactive in [7], in assay [8], in assay [9] and in [10].

As for `S=c1[nH][nH]c(=S)s1`, the molecule was classed as inactive in assay [1], in assay [2], in [3], in assay [4], in assay [5] and in [6]. Besides, the molecule was called inactive in assay [7], in assay [8], in [9] and in [10].

Regarding `CC(CCO)CC(C)(C)C` (stereo not given), the outcome in assay [1], in assay [2], in [3], in assay [4], in [5] and in assay [6] was inactive. For the same molecule, the call in assay [7], in assay [8], in assay [9] and in assay [10] was inactive.

Regarding `CCCCCC1CCC(=O)O1` (stereo not given), the molecule was classed as inactive in [1], in assay [2], in assay [3], in assay [4], in assay [5] and in [6]. Besides, the molecule was classed as inactive in [7], in assay [8], in assay [9] and in assay [10].

Consider `O=S(=O)(O)c1cc(S(=O)(=O)O)c2c(N=Nc3ccccc3)c(O)ccc2c1`, for which the molecule was called inactive in assay [1], in assay [2], in assay [3], in assay [4], in [5] and in assay [6]. The outcome in assay [7], in assay [8], in [9] and in assay [10] was inactive.

The values are drawn from PubChem BioAssay (EPA / NIEHS).
